Data published in PubChem BioAssay (NCI).
Several values for one entry are separate records, joined by “and”; a condition that tells them apart may be missing. Equal entries are not always repeated. About 83,000 compounds went through this panel and 20% of them were active in at least one assay; those are over-represented in the sample as a whole.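 Note: values are percent growth. 100 is the growth of untreated cells, values between 100 and 0 indicate rising inhibition; between -100 and 0 indicates cell death.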 Unmarked numbers belong to inactive results. Activity calls are given as the source filed them. How the source made its calls: active means growth percent below 10; inactive means the rest.

These compounds were tested on MDA-MB-468 breast (assay: NCI-60 one-dose screen, 48 h (100 = growth as untreated, 0 = no growth, -100 = all killed)). Details: 10 µM unless noted.

Row | SMILES | growth
1 | CCCCOc1nc2c(C)cccc2cc1-c1cc(-c2ccc(Cl)cc2)nc(-c2ccc(Cl)cc2)c1 | 102%
2 | O=C1CC2(CCOCC2)Oc2ncccc21 | 30.4%
3 | Cc1ccc2c(c1)C(=O)c1c-2c(OCCCN(C)C)nc2ccccc12 | 28.9%
4 | COc1ccc2c(c1)C(=O)CC(c1ccccc1OC)O2 (stereo not given) | 92.2%
5 | COc1ccc(C(=O)c2cc(C)c(OC)c(C)c2)c(OC)c1NC(C)=O | 12.4%
6 | CCCCCCOC(=O)CC1=C(C)/C(=C/c2[nH]c(-c3ccc[nH]3)cc2OC)N=C1C | -59.7% (active)
7 | NC(=S)N/N=C/c1ccc(OCc2ccccc2)cc1 | 47.3%
8 | O=C(Nc1cccc(-n2cc(-c3ccncc3)c(-c3ccc(O)c(Cl)c3)n2)c1)c1cccc(C(F)(F)F)c1 | 34.3%
9 | O=C(Nc1ccc(-n2cc(-c3ccncc3)c(-c3ccc(Cl)c(O)c3)n2)cc1)c1ccc(Cl)c(Cl)c1 | 54.2%
10 | CCN1C(=O)C2(Nc3ccccc3S2)c2cc(C)ccc21 (stereo not given) | 98.6%
11 | COc1cc(/C=C/C(=O)c2ccc(Cl)cc2)cc(CN2CCCCC2)c1O | 93.2%
12 | O=C(Oc1ccc2c(c1)sc1nc(-c3ccccc3)[nH]c(=O)c12)C(F)(F)F | 37.9%
13 | O=C(O)CCCCCN1C(=O)/C(=C/c2ccc(O)c(O)c2)SC1=S | 103%
14 | Cc1ccc(S(=O)(=O)c2c(COC(=O)c3cccc(C)c3)c(-c3ccccc3)nn2C)cc1 | -83.9% (active)
15 | Cc1cc(NCC(=O)Nc2ccc(-c3nc4ccccc4s3)cc2)no1 | -46.7% (active)
16 | CC(C)N(C(=S)SSC(=S)N(C(C)C)C(C)C)C(C)C | 110%
17 | Cc1ccc(-c2nc(SCC(=O)c3ccc(C#N)cc3)[nH]c(=O)c2C#N)cc1 | 120%
18 | COc1cc2oc(-c3ccc(O)cc3)cc(=O)c2c(O)c1I | 105%
19 | Cc1ccccc1NC(=O)CN(C)C | 107%
20 | Cc1cc(C)c(OC(=O)CSc2nc3ccccc3c(=O)n2CCc2ccccc2)cc1C | 101%

Row | SMILES | growth
21 | O=C1c2cccc3cccc(c23)C(=O)N1N1C(=O)c2cccc3c(NC4CCCCC4)ccc(c23)C1=O | 100%
22 | O=c1nc(-c2ccccc2)c2cc(-c3ccc(C(F)(F)F)nc3)ccc2[nH]1 | 104%
23 | O=C(O)/C=C\C(=O)Nc1cccc2ccccc12 | 92.2% and 111%
24 | C=C(c1ccc(N(C)C)cc1)c1ccc(N(C)C)cc1 | -30.9% (active)
25 | CC/C=C\C[C@H](O)C/C=C1/C(=O)C=C[C@@H]1C/C=C\CCCC(=O)NC(C)C | 1.98% (active)
26 | C/C(=N\NC(=S)Nc1ccccc1)c1ccccn1 | -10.2% (active)
27 | CCOC(=O)CSc1c([N+](=O)[O-])ncn1C | 91.1%
28 | Cc1ccc(NC2=C(Cl)C(=O)c3nc(C)ccc3C2=O)cc1 | -81.9% (active)
29 | COc1ccc2nc(NC(=O)c3cccnc3Nc3cc(OC)c(OC)c(OC)c3)sc2c1 | 60.3%
30 | Cc1cccc2c(=O)c3c(sc12)c(NCCCNCCO)nc1ccccc13 | 16.3%
31 | CC(=O)OC1CCC2(C)C(CCC3C4CC=C(C(C)=O)C4(C)OC(=O)CC32)C1 (stereo not given) | -72.4% (active)
32 | COc1cc(OC)cc(N2C(=O)N(Cc3ccc(C(C)(C)C)cc3)c3ccccc3S2(=O)=O)c1 | 51.8%
33 | COc1ccc(-c2cc(C(=O)N3N=C(c4ccc(N)cc4)CC3c3ccc(Cl)cc3)c3ccccc3n2)cc1 (stereo not given) | 18.4%
34 | CCCC(=O)Nc1ccccc1C(=O)O | 106%
35 | Nc1nc(Br)nc2c1ncn2C1CC(O)C(CO)O1 (stereo not given) | 100%
36 | NC(=O)c1c(NC(=O)c2ccc(F)cc2F)sc2c1CCC(=O)C2 | 81.7%
37 | CNC(=O)c1cc(N2CCc3cc(NC(=O)Nc4ccc(Cl)c(C(F)(F)F)c4)ccc32)ccn1 | 57%
38 | C=C1C(=O)O[C@H]2[C@H]1CC/C(COC(=O)OCCCCCOC(=O)OC/C1=C/CC[C@@]3(C)O[C@H]3[C@H]3OC(=O)C(=C)[C@@H]3CC1)=C\CC[C@@]1(C)O[C@@H]21 | -38.5% (active)
39 | Fc1ccc(CNCCNc2ncnc3c2cnn3-c2ccccc2)cc1 | 81.4%
40 | O=C(Nc1ccncc1)C(=O)c1cn(S(=O)(=O)c2ccc(Br)cc2)c2ccccc12 | 6.9% (active)
